D1 antag: Antagonist of Human D 1 Dopamine Receptor: qHTS. D(1A) dopamine receptor (Homo sapiens), P21728. HEK293 TREx D1 cells, calcium flux, dopamine EC80; active compounds read low. activity change, negative = inhibition, % at 10 µM. 360,000 tested, 3.2% active. AID 504652, 2011; in the data active = activity change below about -30%; note: % is set by controls: 0 for no effect and ±100 for the full control effect
Target sequence (P21728 whole entry, looked up): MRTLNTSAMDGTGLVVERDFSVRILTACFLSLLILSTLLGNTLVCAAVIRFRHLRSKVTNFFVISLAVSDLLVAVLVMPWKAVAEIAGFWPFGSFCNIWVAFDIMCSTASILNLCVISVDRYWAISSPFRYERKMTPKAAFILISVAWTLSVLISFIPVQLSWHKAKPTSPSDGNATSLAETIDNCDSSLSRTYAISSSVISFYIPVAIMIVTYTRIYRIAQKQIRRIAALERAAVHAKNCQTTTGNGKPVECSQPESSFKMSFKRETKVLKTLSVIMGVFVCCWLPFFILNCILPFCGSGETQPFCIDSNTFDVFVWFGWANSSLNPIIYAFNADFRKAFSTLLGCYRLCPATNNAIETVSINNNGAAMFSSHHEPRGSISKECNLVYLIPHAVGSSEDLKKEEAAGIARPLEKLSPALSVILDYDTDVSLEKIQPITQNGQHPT
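Cells carrying a force-coupled, tetracycline-inducible human D1 receptor report calcium flux. Each well gets a 10 s baseline, compound with 180 s monitoring, then an EC80 dopamine stimulus with a second 180 s kinetic read.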
D1 PAM: Potentiators of Human D1 Dopamine Receptor: qHTS; D(1A) dopamine receptor (Homo sapiens), P21728; HEK293 TREx D1 cells, calcium flux, dopamine EC20 potentiation; potentiation, % at 10 µM; 360,000 tested, 0.036% active; in the data active = potentiation above about 30%; note: 0% is about no effect
D1 ag: Allosteric Agonists of the Human D1 Dopamine Receptor: qHTS. HEK293 T-REx D1 cells, calcium flux, agonist mode. 360,000 tested, 1% active. activation, % at 2 µM. AID 504660, 2011; in the data active = activation above about 30%; note: 0% is about no effect
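Agonism was scored from calcium flux recorded over 180 s (1 read/s) after pintool compound addition, following a 10-cycle baseline. Cells were inducible force-coupled HEK293 TREx D1, plated overnight at 30 C and loaded with no-wash calcium dye.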
D3 antag: qHTS of D3 Dopamine Receptor Antagonist: qHTS; D(3) dopamine receptor (Homo sapiens), P35462; D3R cells, DiscoveRx beta-arrestin luminescence, antagonist mode; active compounds read low; max response, negative = inhibition, %; 360,000 tested, 2.5% active; in the data active = max response below about -50%; inconclusive = no clear call, values can overlap the other calls; note: % is set by controls: 0 for no effect and ±100 for the full control effect
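Cells expressing the human receptor were seeded at 1500 cells/well, incubated overnight at 37 degrees C in 5% CO2, then exposed to library compounds with dopamine controls for 90 minutes at 37 degrees C before luminescent detection.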
D3 ag: qHTS of D3 Dopamine Receptor Agonist: qHTS | D3R DiscoveRx beta-arrestin cells, luminescence, 90 min | 410,000 tested, 0.58% active | AID 652048, 2013 | max activation, %; in the data active = max activation above about 30%; note: 0% is about no effect
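Cells at 1500/well, incubated overnight, then treated with pinned compounds (dopamine as control) for 90 min at 37 degrees C. DiscoveRx reagent added for 30 - 60 minutes at room temperature; luminescence read.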
An asterisk follows results filed as active; ? = inconclusive; . = no result given; + = active, no number; ! = not active in a repeat. Most compounds without a hit are left out; they make up all but 6% or so of the library.

SMILES	D1 antag	D1 PAM	D1 ag	D3 antag	D3 ag
CC1(C)[C@H]2CC[C@]1(C)[C@H](O)C2	.	.	.	.	-8
Cc1ccc(NC(=O)C[n+]2ccn(C3=C([O-])c4ccccc4C3=O)c2)cc1	-41*	-5	2	0	-8
CC(=O)c1c(C)oc2c(Cl)cc(NS(=O)(=O)c3cc(C)c(C)cc3C)cc12	2	-2	7	.	-17
CC(=O)NC(C)(c1ccccc1)c1nc(/C=C/c2ccccc2)cs1 (centres undefined)	.	.	.	-5	-5
C/C=C/C=C/C(=O)N1CC2(CC(c3cccc(NC(=O)/C=C/C)c3)=NO2)C[C@@H]1C(N)=O (some centres undefined)	-2	2	1	-13	-12
Cc1ccc(NC(=O)COc2ccc(CCO)cc2-n2nc3ccccc3n2)cc1C	-72*	-9	5	-3	0
Cc1c(Cl)cccc1NC(=O)Cn1cnc2nc3c(cc2c1=O)CCCC3	13	-1	1	.	-8
CN1CCN(C2Cc3cc(Cl)ccc3Sc3cc(F)ccc32)CC1 (centres undefined)	.	.	.	-93*	-54
CCSc1ncc(Cl)c(C(=O)Nc2ccc(S(=O)(=O)N3CCCCC3CC)cc2)n1 (centres undefined)	-10	3	2	.	-17
CC1(C)CC(=NO)CC(C)(C)N1	-32*	1	3	-26	5
COc1cccc(CNC(=O)CCCn2nc(C)c3c(C)n(-c4ccc(C)cc4)nc3c2=O)c1OC	-54*!	-1	3	8	2
O=C1c2ccccc2NC(c2c(Cl)cccc2Cl)N1Cc1ccccc1 (centres undefined)	2	-3	4	-25	-2
O=C1C(CO)C(CO)C(CO)C1CO (centres undefined)	.	.	.	-6	39*
C[C@H](O)[C@@H]1CN2CCc3c([nH]c4ccccc34)[C@@H]2C[C@@H]1N(C)C(=O)Nc1cccc2ccccc12	.	.	.	-58*	-14
COc1cccc(C(=O)Nc2ccccc2OCc2cc(=O)n3ccccc3n2)c1	-34*	-1	1	.	-12
Cc1ccc(NC(=O)c2cc(S(=O)(=O)N3CCc4ccccc43)cn2C)cc1	-5	-4	1	1	6
Cc1cccn2c(=O)cc(COc3ccc(NC(=O)C(C)Oc4ccccc4)cc3)nc12 (centres undefined)	-49*	-3	1	.	8
CC(C)OC(=O)NCCOC(=O)Nc1cccc(Cl)c1	-31*	-9	22	?	-3
COc1cc(C(=O)Nc2ccc(C(=O)c3ccncc3)cc2)cc(OC)c1OC	.	.	.	0	3
Cc1csc(=N)n1CC(=O)N1CCc2ccccc21	-32*	-6	4	-86*	-27
CCOC(=O)Cn1c(=O)n(C2CCCCC2)c2nc(-c3ccc(CC)cc3)nc(C(N)=O)c21	10	0	0	.	0
COc1ccc(-c2cnc(C)o2)cc1S(=O)(=O)Nc1ccc(C)c(F)c1	9	0	4	.	-3
COCCN(C(=O)COC(=O)/C=C/c1ccc(OC)c(OC)c1)c1c(N)n(Cc2ccccc2)c(=O)[nH]c1=O	-5	-2	1	-69*	-3
O=C(N/C=C\c1ccccc1)NCc1ccc(Cl)cc1Cl	1	0	6	7	3
CC(=O)Oc1ccccc1-n1c(C)nc(=O)c(-c2ccccc2)c1C	-39*	-6	1	-4	-8
SMILES	D1 antag	D1 PAM	D1 ag	D3 antag	D3 ag
CCOc1cc([C@@H]2C[C@H]3CN(c4ccccc4)C(=O)[C@]34CCCN24)ccc1OC	-5	3	-1	-3	-7
Nc1n[nH]c2ccccc12	5	0	3	8	24
Cc1ccc(NS(=O)(=O)c2cc([N+](=O)[O-])ccc2NNC(=S)Nc2cccc(Cl)c2)c(C)c1	4	9	1	-73*	-4
Cc1ccc(Cl)cc1N1CCN(C(=O)c2cc3c(=O)n(C)c4ccccc4c3n2C)CC1	-36*	.	3	18	6
Cc1ccc(S(=O)(=O)C/N=C(/NC(=S)N(c2ccccc2)c2ccccc2)c2ccccc2)cc1	0	7	0	-56*	-14
Fc1ccc2[nH]c3c(c2c1)CN(C(=S)NCc1ccccc1)CC3	-38*	-4	6	-7	-5
CCC1=C2CC[C@H]3C(=O)N(C)C(=O)[C@H]3[C@H]2[C@@]2(Cc3ccccc3)C(=NCCOC)OC(=O)N2C1=O	1	4	9	4	38*
COc1cccc(CC(=S)N2CCOCC2)c1	-4	-1	7	4	3
O=C(O)c1ccccc1C=NNc1ccc([N+](=O)[O-])cn1	.	.	.	-2	-3
CCOC(=O)N1CCN(C(=O)CSc2ccc(C(F)(F)F)cc2[N+](=O)[O-])CC1	3	-9	6	-6	-10
COc1ccc(N=C2C(=O)N3c4c(cccc42)C(C)=CC3(C)C)cc1	4	-4	3	-50*	-28
CC(C)(C)NC(=O)CCc1nnc(Cc2c[nH]c3ccccc23)o1	-51*	-3	3	3	-6
CCCCN1C2CCCC1CC(NC(=O)c1ccccc1Cl)C2 (centres undefined)	1	-5	2	11	-10
CC(C)N1CC(C(=O)Nc2ccc(Cl)c(Cl)c2)CC1=O (centres undefined)	-12	-2	4	-24	72*
CCCc1ccc(C(C)NC(=S)NC2CCCCC2)cc1 (centres undefined)	-6	0	36*	-9	-3
O=C(CN1CCCCC1)N1c2ccccc2CCc2ccccc21	1	-4	2	-21	-10
CC(=O)Nc1cccc(O)c1	.	4	4	-1	83*!
O=C(CSc1nc(-c2ccccc2)c(-c2ccccc2)o1)N1CCCCC1	.	.	.	19	1
CC(=O)c1cccc(NC(=O)CCC(=O)c2ccc(F)cc2)c1	0	0	4	0	6
CCC(Cc1ccccc1)OC(=O)c1ccccc1C(=O)O (centres undefined)	.	.	.	-1	13
CCN1CCN(C(=O)c2ccc3c(c2)N(Cc2ccccc2)C(=O)c2ccccc2S3=O)CC1 (centres undefined)	0	-8	1	-56*	-13
CC(C)C[C@H]1C(=O)N2CCC[C@H]2[C@]2(O)O[C@](NC(=O)C3C=C4c5cccc6[nH]c(Br)c(c56)C[C@H]4N(C)C3)(C(C)C)C(=O)N12 (some centres undefined)	.	.	.	-55*	21
Cc1cc(C)cc(NC(=O)CSc2nncn3c2cc2occc23)c1	11	-1	0	.	-14
Cc1nn(S(=O)(=O)c2ccc(Br)cc2)c(C)c1S(=O)(=O)N1CCCCCC1	24	3	-1	.	-6
CCOC(=O)C(=CNc1ccc2c(c1)CCN2C(C)=O)C(=O)OCC	6	2	0	126	32*

Assay outcomes: PubChem BioAssay, National Center for Advancing Translational Sciences (NCATS)
